Laboratory results as given in ChEMBL document CHEMBL3988442, “University of Dundee, Small-Polar-MMV Screening Library” (2021).
Out of some 48,000 compounds screened, about 13,000 (27%) showed an effect of 50% or more. The list shows a part of the results.

What follows are compounds tested on Wolbachia pipientis (assay: Anti-Wolbachia Cell-Based Screen). Settings: 5 µM.
Format: functional
Design: scale not given: in the data most compounds retested in dose-response had high values
CN1[C@H]2CC[C@@H]1CN(C(=O)c1nnc3n1CCCCC3)CC2 was tested, and the “Percent Effect” value was -0.7264%. In the case of O=c1[nH]c(-c2ccccn2)nc2c1CCN(Cc1cccc(O)c1)C2, the “Percent Effect” value is reported as 110.8%. For CC(C)OCCN1CCc2cncnc2C1, the “Percent Effect” value was -3.318%. For CC1CN(Cc2ccccc2Cn2cccn2)CCN1C (centres undefined), the “Percent Effect” value was -6.674%. Cc1nn(C)c(Cl)c1C1CCCN1c1ncnc2c1CCC2 (centres undefined) was tested, and the “Percent Effect” value was 16.41%. For COc1cc(C)nc(N2CCN(C(=O)c3cc(Cl)c[nH]3)CC2)n1, the “Percent Effect” value was 7.277%. For COc1ccc(-c2nc(CCNCc3ccncc3)co2)cc1, the “Percent Effect” value was 89.2%. With CCNC(=O)CN(CC)S(=O)(=O)c1c(Br)cc2[nH]c(=O)oc2c1Cl the “Percent Effect” value was -2.285%. For COc1cnc(N2CCCN(Cc3ccc(F)cc3)CC2)nc1, the “Percent Effect” value was 0.06599%. With NC(=O)C1(CCCc2ccccn2)CCCN(Cc2ccncc2)C1 (centres undefined) the “Percent Effect” value was 119.7%. With c1cc(-c2c[nH]c([C@@H]3COCCN3Cc3ncc[nH]3)n2)ccn1 the “Percent Effect” value was -5.75%. For COCc1nc(C(=O)N2CCCC2Cn2cc(C)cn2)cs1 (centres undefined), the “Percent Effect” value was 115.1%. O=C(CCNC(=O)c1ccoc1)Nc1ccc(F)cc1F was tested, and the “Percent Effect” value was -4.684%. In the case of Cl.O=C(Nc1ccccc1F)C1=NOC2(CCNCC2)C1, the “Percent Effect” value is reported as 2.616%. For Cc1nc2n(n1)CC(NCC(=O)N(C)Cc1cccs1)CC2 (centres undefined), the “Percent Effect” value was 8.702%. With CCNc1cc2c(nn1)CCN(C(=O)Cc1noc3ccccc13)C2 the “Percent Effect” value was 2.376%. With O=C(COCc1ccccc1)Nc1ccccn1 the “Percent Effect” value was -24.26%. For NC(=O)c1ccc(N2CCCCC2)c(NC(=O)c2ccc(F)cc2Cl)c1, the “Percent Effect” value was -3.289%. With O=C(CO)N1C[C@H]2CC[C@@H]1CN(C1Cc3ccccc3C1)C2 the “Percent Effect” value was -7.791%. COCc1noc(CN2CCC3(CC2)[C@H](O)C[C@@H]3OC)n1 was tested, and the “Percent Effect” value was 101.4%. Cc1ccc(C(=O)N(C)CCNS(C)(=O)=O)cc1Br was tested, and the “Percent Effect” value was -2.447%. For COc1nc2c(cc1C(=O)NCc1noc(-c3ccco3)n1)CCC2, the “Percent Effect” value was -22.9%. With CN(C)CC1(O)CCN(S(=O)(=O)c2ccc(F)c(F)c2)C1 (centres undefined) the “Percent Effect” value was -14.25%. In the case of Cc1ccc(CNC(=O)CN2C=Nc3ccccc3S2(=O)=O)s1, the “Percent Effect” value is reported as 1.242%. With O=C1CC(c2ccncc2)C2(CCN(C(=O)c3ccnnc3)CC2)N1 (centres undefined) the “Percent Effect” value was 8.485%. With Cc1cc(CN(C)CC2CC(C3CCCCC3)=NO2)no1 (centres undefined) the “Percent Effect” value was 7.354%. With CCC(O)CN1CCN(C(=O)CCSC)CC1 (centres undefined) the “Percent Effect” value was 1.956%. O=c1c2cccc(C(F)(F)F)c2ncn1CCN1CCNCC1 was tested, and the “Percent Effect” value was -10.29%. With CN1CCC(N(Cc2ccco2)S(=O)(=O)c2cc(Br)ccc2Br)CC1 the “Percent Effect” value was 17.1%. For CC1=N[C@@]2(CC[C@@H]3CN(C(=O)NCC(C)C)C[C@@H]32)C(=O)N1CC(C)C, the “Percent Effect” value was 8.203%. N#Cc1ccccc1CN1C[C@@H]2CC[C@H](C1)N(CC1CC1)C2=O was tested, and the “Percent Effect” value was -10.09%. In the case of Cn1cccc1CNCc1nnc2n1CCCC2C(F)(F)F (centres undefined), the “Percent Effect” value is reported as -16.29%. With O=C(Nc1ccc(-c2cnc(NCCO)nc2)cc1)[C@@H]1CCCCN1 the “Percent Effect” value was 129.4%. Cc1cncc(CN2C[C@@H](O)[C@H](Oc3ccccc3)C2)c1 was tested, and the “Percent Effect” value was 132.9%. For Cn1nc(COc2cncnc2)c2c1CCN(Cc1ccccn1)C2.O=C(O)C(F)(F)F, the “Percent Effect” value was 8.456%. With CN(CC(=O)NCC(=O)Nc1ccc(F)cc1)Cc1cccs1 the “Percent Effect” value was 82.61%. With CN(C)CCN1C(=O)CCC12CCCN(C(=O)CC1CC1)CC2 (centres undefined) the “Percent Effect” value was 109.9%. With NC(=O)c1csc(N2CCCC(c3n[nH]c(=O)n3-c3ccccc3)C2)n1 (centres undefined) the “Percent Effect” value was -8.892%. For COCCN1CCc2nc(SCc3ccc(F)cc3)[nH]c(=O)c2C1, the “Percent Effect” value was 106%. With Cc1c(Br)cccc1C(=O)NCC1CCNCC1.Cl the “Percent Effect” value was 5.039%. Cc1noc([C@]23COC[C@H]2CN(C(=O)C2CCOCC2)C3)n1 was tested, and the “Percent Effect” value was -8.72%. For COCCN(CCOC)C(=O)c1ccn(-c2ccccc2Cl)n1, the “Percent Effect” value was 2.098%. For Cn1cc(CN2CCO[C@H]3C(Cn4cccn4)CC[C@@H]32)cn1 (some centres undefined), the “Percent Effect” value was 5.846%. In the case of CCOc1cc(F)ccc1NS(=O)(=O)c1cc(C)c(C(=O)O)s1, the “Percent Effect” value is reported as 9.69%. For Cc1cc(C)n(C2CCCN(C(=O)CCCc3ccccn3)C2)n1 (centres undefined), the “Percent Effect” value was 93.32%. With CCNC(=O)c1nnc2ccc(N3CCOCC3)cc2n1 the “Percent Effect” value was 17.66%. In the case of CC(=O)N(Cc1ccsc1)c1ccccc1, the “Percent Effect” value is reported as -9.96%. For CC(C)n1ccnc1C1CCCN(c2ccnc3ccccc23)C1 (centres undefined), the “Percent Effect” value was -21.91%. With Cc1cc(-c2ccc(C(=O)O)cc2)nc(C2CCCN(C(C)C)C2)n1 (centres undefined) the “Percent Effect” value was 2.794%. CC(C)(NC(=O)C1CCCN(C2CCCC2)C1)c1nnc(N)s1 (centres undefined) was tested, and the “Percent Effect” value was -3.514%. With Cc1c(Cl)cccc1NC(=O)N1CCC2(CC1)NC(=O)CC2C(=O)O (centres undefined) the “Percent Effect” value was -2.177%. In the case of Cc1cc(C(F)(F)F)nc(CCNC(C)Cn2nc(C)cc2C)n1 (centres undefined), the “Percent Effect” value is reported as 119.2%. With Cc1cc(C(=O)N2CCN(c3nc4c(C(C)C)cccc4s3)CC2)on1 the “Percent Effect” value was 114.6%. For COCC1CN(Cc2ccoc2)Cc2cn(CC3CCOCC3)nc21 (centres undefined), the “Percent Effect” value was -9.673%. With CCC(O)CN1CCN(C(=O)c2cccc3[nH]ncc23)CC1 (centres undefined) the “Percent Effect” value was 10.02%. Cc1cccc(CNC(=O)C2CCC(=O)N(Cc3ccccc3F)C2)n1 (centres undefined) was tested, and the “Percent Effect” value was -24.63%. In the case of Cn1nc(Cn2cccc2)c2c1CN(Cc1ccsc1)C2.O=C(O)C(F)(F)F, the “Percent Effect” value is reported as 0.5842%. With CSc1nsc(NC(=O)N2CCc3ccccc3C2)n1 the “Percent Effect” value was 111%. In the case of O=C(CN1CCCC1c1nc2cc(F)ccc2[nH]1)NCc1ccccn1 (centres undefined), the “Percent Effect” value is reported as -7.361%. With CCc1nc(CN(C)CC2CCN(CC(C)O)CC2)no1 (centres undefined) the “Percent Effect” value was -10.69%. Cc1ccc2cc(C(=O)N3CCC(O)(C(F)(F)F)CC3)ccc2n1 was tested, and the “Percent Effect” value was 14.37%. With CCOc1cccc2c1OCC(C(=O)NS(=O)(=O)c1c(C)noc1C)=C2 the “Percent Effect” value was 100.1%. Cc1ccc(-c2cc(C(=O)N(C)Cc3noc4c3CCCC4)[nH]n2)s1 was tested, and the “Percent Effect” value was 126%. For CC(C)CCNC(=O)c1cccnc1Oc1cccnc1, the “Percent Effect” value was 3.255%. O=C(NCCn1cccn1)Nc1cc(C(=O)N2CCOCC2)ccc1Cl was tested, and the “Percent Effect” value was -1.545%. With Cc1nn(C(C)(C)C)c(C)c1C(=O)NCC1(C(N)=O)CCOCC1 the “Percent Effect” value was -1.881%. In the case of Cc1noc(C)c1C1CCCN1C(=O)CN1C(=O)OC(C)(C)C1=O (centres undefined), the “Percent Effect” value is reported as 87.43%. CCSc1ccccc1C(=O)NCC1CCN(Cc2ccsc2)CC1 was tested, and the “Percent Effect” value was 107.8%. In the case of O=C(CCN1C(=O)CCC1=O)Nc1ccc(OCC(F)(F)F)nc1, the “Percent Effect” value is reported as -54.38%. In the case of CCOC(=O)C1=NOC(Cc2cc(OC)c3c(c2)OCO3)C1 (centres undefined), the “Percent Effect” value is reported as 92.3%. With COc1ccc(NC(=O)N(C)Cc2ccco2)cn1 the “Percent Effect” value was 3.036%. CC(SCCS(C)(=O)=O)c1nc(Cc2ccc(F)cc2)no1 (centres undefined) was tested, and the “Percent Effect” value was -13.13%. In the case of CCNc1nc2c(s1)C(=O)CN(C(=O)NCCc1ccccc1)C2, the “Percent Effect” value is reported as -10.47%. In the case of COc1cccc(CN2CCCC3(CCN(C(=O)N4CCCC4)C3)C2)c1.O=C(O)C(F)(F)F (centres undefined), the “Percent Effect” value is reported as 81.34%. Cc1cnccc1NCCNC(=O)[C@H]1CNC[C@H](C(=O)N2CCCC2)C1 was tested, and the “Percent Effect” value was 142%. With CC1CN(C)CCN1C(=O)c1cnn(-c2ccc(Cl)cc2)c1 (centres undefined) the “Percent Effect” value was 3.844%. In the case of O=C(NCc1ccc(N2CCSCC2)cc1)NCc1cc[nH]n1, the “Percent Effect” value is reported as -6.382%. For Cc1cncc(C2CCCN(Cc3ccncc3)C2)n1 (centres undefined), the “Percent Effect” value was 93.31%. With CC(C)N1CCc2ncn(C)c2C1C(=O)NCCN1CCCC1 (centres undefined) the “Percent Effect” value was -5.495%. CC(C)C1CN(c2ncccc2Cl)CCC(=O)N1Cc1ccc(F)cc1 (centres undefined) was tested, and the “Percent Effect” value was 6.297%. With CN1CCN(Cc2cnc3n2CCN(C(=O)c2ccnnc2)C3)CC1 the “Percent Effect” value was -11.55%. Cc1cccc(C(=O)N2CCc3ncnc(C4CCOC4)c3CC2)n1.O=C(O)C(F)(F)F (centres undefined) was tested, and the “Percent Effect” value was -11.48%. In the case of Cc1nc(C(NC(=O)CC(F)(F)F)c2ccc(Cl)cc2)no1 (centres undefined), the “Percent Effect” value is reported as 0.7806%. For CS(=O)(=O)CCOCCNc1ccc2ccc(F)cc2n1, the “Percent Effect” value was 5.905%. O=C(O)C(c1cccc2c1OCC2)N1CCC(N2CCSCC2)CC1 (centres undefined) was tested, and the “Percent Effect” value was 4.197%. With Cc1ccccc1CN1CCCC1c1cncc(Nc2nncs2)n1 (centres undefined) the “Percent Effect” value was 132.3%. For O=C(NCc1ccncc1)C1CN(c2nc3ccccc3s2)CCN1 (centres undefined), the “Percent Effect” value was 6.015%. With CCc1nc(C)c(CN2CCOC(Cc3ccccc3Cl)C2)[nH]1 (centres undefined) the “Percent Effect” value was 16.37%. With Cc1nnc(C(C)N2CCN(Cc3ccc4c(c3)OCO4)CC2)o1 (centres undefined) the “Percent Effect” value was 12.94%. OCCN(Cc1nc(-c2ccc3c(c2)OCO3)no1)Cc1cccs1 was tested, and the “Percent Effect” value was 121.2%. For CCc1nnc2n1CCN(C(=O)c1cn(-c3ccccc3)nn1)C2, the “Percent Effect” value was 104.4%. In the case of Cc1ccccc1C1CCN(CCn2cc(-c3cccc(O)c3)nn2)C1 (centres undefined), the “Percent Effect” value is reported as -0.06043%. With CS(=O)(=O)NCCNC(=O)NC1(c2ccc(Cl)cc2)CCC1 the “Percent Effect” value was -10.79%. With CCS(=O)(=O)Nc1cnn(Cc2cccc(Cl)c2)c1 the “Percent Effect” value was 132.7%. For Cn1cccc1C(=O)N1CCC2(CC1)CCN2S(C)(=O)=O, the “Percent Effect” value was -0.7561%. With O=C(c1c[nH]c2ncccc12)N(Cc1ccco1)C1CCCC1 the “Percent Effect” value was 4.323%. In the case of Cc1cc(C(=O)N[C@H]2CN(CCO)C[C@@H]2C2CC2)sc1C, the “Percent Effect” value is reported as -4.663%. In the case of COc1ccc(Cl)cc1-c1cc(NC(=O)C2CNC(=O)N2)[nH]n1 (centres undefined), the “Percent Effect” value is reported as 7.586%. In the case of CCNC(=O)CNC(=O)Nc1c(F)cc(F)cc1-c1ccccc1, the “Percent Effect” value is reported as 120.1%.
